Source: ChEMBL document CHEMBL1961873, “Compounds: GSK PKIS; Assays: Nanosyn kinase panel” (2012)

Assays:
[1] = molecular target: Mitogen-activated protein kinase kinase kinase kinase 4 (Homo sapiens) (UniProt O95819); settings: at 1 µM;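 also: reported figure is an averaged inhibition value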
[2] = molecular target: Dual specificity mitogen-activated protein kinase kinase 1 (Homo sapiens) (UniProt Q02750); settings: at 0.1 µM
[3] = molecular target: Dual specificity mitogen-activated protein kinase kinase 1 (Homo sapiens) (UniProt Q02750); settings: at 1 µM
[4] = molecular target: Misshapen-like kinase 1 (Homo sapiens) (UniProt Q8N4C8); settings: at 0.1 µM
[5] = molecular target: Misshapen-like kinase 1 (Homo sapiens) (UniProt Q8N4C8); settings: at 1 µM
[6] = molecular target: T1, Serine/threonine-protein kinase 4 (Homo sapiens) (UniProt Q13043); settings: at 0.1 µM
T1 sequence (whole entry): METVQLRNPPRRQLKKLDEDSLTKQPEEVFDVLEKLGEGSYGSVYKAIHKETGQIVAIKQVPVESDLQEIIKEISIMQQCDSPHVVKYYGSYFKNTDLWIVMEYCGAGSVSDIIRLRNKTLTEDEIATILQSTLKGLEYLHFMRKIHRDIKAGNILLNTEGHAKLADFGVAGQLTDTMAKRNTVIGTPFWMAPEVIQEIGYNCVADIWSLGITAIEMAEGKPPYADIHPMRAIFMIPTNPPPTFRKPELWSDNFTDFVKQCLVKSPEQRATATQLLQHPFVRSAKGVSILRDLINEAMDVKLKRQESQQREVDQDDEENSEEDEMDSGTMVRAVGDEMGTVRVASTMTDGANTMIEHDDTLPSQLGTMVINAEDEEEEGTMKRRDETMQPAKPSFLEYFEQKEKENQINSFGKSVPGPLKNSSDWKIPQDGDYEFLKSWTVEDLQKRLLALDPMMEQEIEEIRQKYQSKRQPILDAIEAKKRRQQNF

[7] = molecular target: T1, Serine/threonine-protein kinase 4 (Homo sapiens); settings: at 1 µM
[8] = molecular target: T2, Serine/threonine-protein kinase 3 (Homo sapiens) (UniProt Q13188); settings: at 0.1 µM
T2 sequence (whole entry): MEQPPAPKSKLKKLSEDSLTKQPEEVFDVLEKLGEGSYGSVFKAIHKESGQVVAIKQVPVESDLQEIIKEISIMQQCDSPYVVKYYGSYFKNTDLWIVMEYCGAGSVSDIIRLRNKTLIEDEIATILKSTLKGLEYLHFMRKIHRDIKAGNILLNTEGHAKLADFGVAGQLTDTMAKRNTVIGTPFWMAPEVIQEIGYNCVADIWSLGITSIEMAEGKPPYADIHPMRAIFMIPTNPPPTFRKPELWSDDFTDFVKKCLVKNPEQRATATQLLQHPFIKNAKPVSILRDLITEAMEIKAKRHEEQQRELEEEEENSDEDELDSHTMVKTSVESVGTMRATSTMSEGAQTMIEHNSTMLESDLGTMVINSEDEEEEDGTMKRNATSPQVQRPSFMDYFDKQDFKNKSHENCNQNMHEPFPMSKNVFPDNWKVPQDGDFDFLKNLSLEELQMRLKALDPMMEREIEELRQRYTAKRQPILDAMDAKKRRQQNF

[9] = molecular target: T2, Serine/threonine-protein kinase 3 (Homo sapiens); settings: at 1 µM
[10] = molecular target: Serine/threonine-protein kinase 26 (Homo sapiens) (UniProt Q9P289); settings: at 0.1 µM
[11] = molecular target: Serine/threonine-protein kinase 26 (Homo sapiens) (UniProt Q9P289); settings: at 1 µM
[12] = molecular target: Serine/threonine-protein kinase PAK 1 (Homo sapiens) (UniProt Q13153); settings: at 0.1 µM
[13] = molecular target: Serine/threonine-protein kinase PAK 1 (Homo sapiens) (UniProt Q13153); settings: at 1 µM
[14] = molecular target: Serine/threonine-protein kinase PAK 2 (Homo sapiens) (UniProt Q13177); settings: at 0.1 µM
[15] = molecular target: Serine/threonine-protein kinase PAK 2 (Homo sapiens) (UniProt Q13177); settings: at 1 µM
[16] = molecular target: Serine/threonine-protein kinase PAK 3 (Homo sapiens) (UniProt O75914); settings: at 0.1 µM
[17] = molecular target: Serine/threonine-protein kinase PAK 3 (Homo sapiens) (UniProt O75914); settings: at 1 µM
[18] = molecular target: Serine/threonine-protein kinase PAK 5 (Homo sapiens) (UniProt Q9P286); settings: at 0.1 µM
[19] = molecular target: Serine/threonine-protein kinase PAK 5 (Homo sapiens) (UniProt Q9P286); settings: at 1 µM
[20] = molecular target: Serine/threonine-protein kinase PAK 6 (Homo sapiens) (UniProt Q9NQU5); settings: at 0.1 µM;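 also: mean PAK6 inhibition reported from the GSK PKIS screen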
Serine/threonine-protein kinase PAK 6 (Homo sapiens), sequence (Q9NQU5 whole entry, looked up): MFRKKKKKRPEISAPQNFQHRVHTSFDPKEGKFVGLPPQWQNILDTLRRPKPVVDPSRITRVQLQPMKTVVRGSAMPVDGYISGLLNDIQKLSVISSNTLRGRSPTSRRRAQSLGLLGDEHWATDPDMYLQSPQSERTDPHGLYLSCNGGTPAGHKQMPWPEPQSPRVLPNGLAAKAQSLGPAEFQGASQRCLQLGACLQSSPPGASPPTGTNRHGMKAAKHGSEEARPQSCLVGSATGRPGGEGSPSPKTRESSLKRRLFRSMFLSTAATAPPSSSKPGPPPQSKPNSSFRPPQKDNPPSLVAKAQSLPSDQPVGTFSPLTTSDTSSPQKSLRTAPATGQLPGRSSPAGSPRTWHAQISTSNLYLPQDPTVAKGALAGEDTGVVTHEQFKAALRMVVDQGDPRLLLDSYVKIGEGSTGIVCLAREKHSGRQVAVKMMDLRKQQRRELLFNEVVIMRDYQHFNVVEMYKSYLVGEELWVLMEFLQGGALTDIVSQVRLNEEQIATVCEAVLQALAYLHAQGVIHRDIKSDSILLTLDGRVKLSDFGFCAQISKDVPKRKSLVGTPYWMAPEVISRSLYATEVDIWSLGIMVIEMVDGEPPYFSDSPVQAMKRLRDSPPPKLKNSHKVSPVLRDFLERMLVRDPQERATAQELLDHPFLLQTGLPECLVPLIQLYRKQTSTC

Serine/threonine-protein kinase PAK 5 (Homo sapiens), sequence (Q9P286 whole entry, looked up): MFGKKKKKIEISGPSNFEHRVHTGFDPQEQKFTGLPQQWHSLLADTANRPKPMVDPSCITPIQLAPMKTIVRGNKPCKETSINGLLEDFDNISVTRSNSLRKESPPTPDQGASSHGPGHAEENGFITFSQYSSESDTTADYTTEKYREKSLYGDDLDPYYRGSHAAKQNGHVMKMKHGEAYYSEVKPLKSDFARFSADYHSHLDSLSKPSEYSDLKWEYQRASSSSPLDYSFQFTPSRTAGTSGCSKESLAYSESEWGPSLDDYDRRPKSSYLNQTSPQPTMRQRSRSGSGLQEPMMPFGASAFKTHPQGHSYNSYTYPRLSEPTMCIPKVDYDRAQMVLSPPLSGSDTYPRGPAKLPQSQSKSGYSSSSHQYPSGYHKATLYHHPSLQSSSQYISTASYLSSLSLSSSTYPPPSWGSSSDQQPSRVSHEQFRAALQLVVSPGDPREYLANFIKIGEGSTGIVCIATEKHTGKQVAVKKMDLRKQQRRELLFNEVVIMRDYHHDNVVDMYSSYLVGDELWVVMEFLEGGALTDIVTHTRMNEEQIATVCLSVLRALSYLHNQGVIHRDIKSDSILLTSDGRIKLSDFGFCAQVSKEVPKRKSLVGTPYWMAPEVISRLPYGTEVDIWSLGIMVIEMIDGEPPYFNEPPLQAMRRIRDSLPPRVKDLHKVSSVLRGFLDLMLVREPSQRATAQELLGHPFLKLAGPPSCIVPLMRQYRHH
Serine/threonine-protein kinase 26 (Homo sapiens), sequence (Q9P289 2-416 limits assumed): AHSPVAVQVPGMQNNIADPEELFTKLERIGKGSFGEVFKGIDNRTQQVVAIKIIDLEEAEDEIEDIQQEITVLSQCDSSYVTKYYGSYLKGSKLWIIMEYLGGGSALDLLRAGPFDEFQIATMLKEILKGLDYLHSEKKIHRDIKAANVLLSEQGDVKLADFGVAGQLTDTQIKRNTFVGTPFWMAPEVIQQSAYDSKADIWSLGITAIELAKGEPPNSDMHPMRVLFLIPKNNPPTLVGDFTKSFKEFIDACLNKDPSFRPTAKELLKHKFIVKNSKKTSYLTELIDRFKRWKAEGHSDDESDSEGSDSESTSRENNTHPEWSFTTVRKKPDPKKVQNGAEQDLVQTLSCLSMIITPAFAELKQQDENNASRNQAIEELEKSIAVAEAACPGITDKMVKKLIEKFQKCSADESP
Dual specificity mitogen-activated protein kinase kinase 1 (Homo sapiens), sequence (Q02750 whole entry): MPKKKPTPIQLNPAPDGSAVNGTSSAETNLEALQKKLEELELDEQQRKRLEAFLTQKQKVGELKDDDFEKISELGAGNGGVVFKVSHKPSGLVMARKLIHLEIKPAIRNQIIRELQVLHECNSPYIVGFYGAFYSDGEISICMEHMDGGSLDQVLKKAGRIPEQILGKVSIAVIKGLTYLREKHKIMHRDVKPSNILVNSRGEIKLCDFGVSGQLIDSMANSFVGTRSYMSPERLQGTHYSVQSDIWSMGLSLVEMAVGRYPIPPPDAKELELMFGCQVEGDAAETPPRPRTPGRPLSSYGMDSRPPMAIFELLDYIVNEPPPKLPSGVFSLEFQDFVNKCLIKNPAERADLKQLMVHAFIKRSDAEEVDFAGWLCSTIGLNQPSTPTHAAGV
Serine/threonine-protein kinase PAK 1 (Homo sapiens), sequence (Q13153 whole entry): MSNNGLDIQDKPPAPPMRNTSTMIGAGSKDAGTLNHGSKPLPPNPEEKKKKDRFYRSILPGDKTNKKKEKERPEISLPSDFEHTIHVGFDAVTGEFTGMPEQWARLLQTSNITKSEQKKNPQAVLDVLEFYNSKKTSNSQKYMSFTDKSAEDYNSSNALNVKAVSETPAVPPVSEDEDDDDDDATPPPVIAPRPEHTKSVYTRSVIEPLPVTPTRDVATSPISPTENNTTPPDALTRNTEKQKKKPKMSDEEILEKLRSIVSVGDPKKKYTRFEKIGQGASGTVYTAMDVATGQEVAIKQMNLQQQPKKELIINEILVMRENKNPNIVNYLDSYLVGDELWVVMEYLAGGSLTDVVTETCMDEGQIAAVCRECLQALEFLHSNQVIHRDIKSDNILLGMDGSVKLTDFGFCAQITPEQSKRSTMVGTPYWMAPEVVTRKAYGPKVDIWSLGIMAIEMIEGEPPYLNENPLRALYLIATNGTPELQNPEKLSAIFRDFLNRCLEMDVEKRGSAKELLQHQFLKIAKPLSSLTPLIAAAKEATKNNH
Misshapen-like kinase 1 (Homo sapiens), sequence (Q8N4C8 whole entry, looked up): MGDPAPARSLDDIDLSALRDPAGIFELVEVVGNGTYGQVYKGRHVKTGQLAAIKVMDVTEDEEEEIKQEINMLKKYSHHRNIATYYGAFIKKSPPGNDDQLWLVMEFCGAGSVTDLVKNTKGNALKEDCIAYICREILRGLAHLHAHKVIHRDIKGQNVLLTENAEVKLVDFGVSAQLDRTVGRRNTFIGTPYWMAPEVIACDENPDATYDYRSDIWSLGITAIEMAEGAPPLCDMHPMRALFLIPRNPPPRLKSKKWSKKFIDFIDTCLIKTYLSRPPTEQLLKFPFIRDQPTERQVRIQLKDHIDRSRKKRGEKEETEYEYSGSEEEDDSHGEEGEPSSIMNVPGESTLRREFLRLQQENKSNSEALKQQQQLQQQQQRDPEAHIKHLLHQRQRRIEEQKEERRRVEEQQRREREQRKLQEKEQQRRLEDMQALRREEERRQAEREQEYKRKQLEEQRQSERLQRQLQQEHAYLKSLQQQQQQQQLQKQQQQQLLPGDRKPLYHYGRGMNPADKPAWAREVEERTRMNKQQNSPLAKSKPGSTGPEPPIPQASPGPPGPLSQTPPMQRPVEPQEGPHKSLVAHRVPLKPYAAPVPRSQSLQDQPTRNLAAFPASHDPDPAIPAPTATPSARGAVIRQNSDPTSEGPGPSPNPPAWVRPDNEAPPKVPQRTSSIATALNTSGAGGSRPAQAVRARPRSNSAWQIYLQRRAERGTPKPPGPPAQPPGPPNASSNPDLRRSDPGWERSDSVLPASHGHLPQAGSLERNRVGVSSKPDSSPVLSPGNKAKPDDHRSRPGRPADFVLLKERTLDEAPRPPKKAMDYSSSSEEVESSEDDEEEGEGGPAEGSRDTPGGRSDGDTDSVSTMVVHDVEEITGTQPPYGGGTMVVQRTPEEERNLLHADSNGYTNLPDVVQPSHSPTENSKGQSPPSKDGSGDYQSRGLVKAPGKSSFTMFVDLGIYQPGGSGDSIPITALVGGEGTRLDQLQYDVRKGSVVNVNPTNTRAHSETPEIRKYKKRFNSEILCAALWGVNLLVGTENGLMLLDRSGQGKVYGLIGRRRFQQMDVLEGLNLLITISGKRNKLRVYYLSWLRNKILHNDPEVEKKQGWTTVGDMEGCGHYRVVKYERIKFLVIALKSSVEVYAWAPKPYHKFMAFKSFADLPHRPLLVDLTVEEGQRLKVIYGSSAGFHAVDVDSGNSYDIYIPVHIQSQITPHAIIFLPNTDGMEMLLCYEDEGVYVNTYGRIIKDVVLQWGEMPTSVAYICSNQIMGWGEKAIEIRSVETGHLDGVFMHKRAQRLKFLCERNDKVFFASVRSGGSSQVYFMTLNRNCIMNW
Serine/threonine-protein kinase PAK 2 (Homo sapiens), sequence (Q13177 whole entry): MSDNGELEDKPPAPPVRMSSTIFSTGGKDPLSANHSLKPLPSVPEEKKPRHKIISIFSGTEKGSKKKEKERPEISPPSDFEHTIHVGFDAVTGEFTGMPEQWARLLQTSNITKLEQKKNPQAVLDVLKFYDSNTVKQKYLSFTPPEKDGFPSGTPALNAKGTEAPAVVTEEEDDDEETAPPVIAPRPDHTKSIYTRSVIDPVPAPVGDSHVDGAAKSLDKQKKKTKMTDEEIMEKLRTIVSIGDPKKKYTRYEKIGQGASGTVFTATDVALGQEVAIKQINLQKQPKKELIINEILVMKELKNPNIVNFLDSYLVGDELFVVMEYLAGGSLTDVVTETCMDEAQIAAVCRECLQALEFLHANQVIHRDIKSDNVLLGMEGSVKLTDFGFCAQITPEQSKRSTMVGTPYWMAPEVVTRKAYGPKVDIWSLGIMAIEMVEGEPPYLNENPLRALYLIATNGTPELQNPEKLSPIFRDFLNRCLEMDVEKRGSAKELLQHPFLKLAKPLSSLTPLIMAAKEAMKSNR

Row | Structure (SMILES) | inhibition [1] | inhibition [2] | inhibition [3] | inhibition [4] | inhibition [5] | inhibition [6] | inhibition [7] | inhibition [8] | inhibition [9] | inhibition [10] | inhibition [11] | inhibition [12] | inhibition [13] | inhibition [14] | inhibition [15] | inhibition [16] | inhibition [17] | inhibition [18] | inhibition [19] | inhibition [20]
1 | CNC(=O)c1cncc(/C=C/c2ccccc2Cl)c1 | 15.2% | -0.39% | 2.24% | 2.28% | 15.4% | 4.63% | 7.5% | 5.87% | 7.94% | 1.78% | 1.7% | 0.81% | 1.33% | 0.07% | -0.55% | 0.06% | 0.54% | 6.76% | 4.3% | 8.93%
2 | NS(=O)(=O)c1ccc(Nc2ncc(-c3ccccc3)o2)cc1 | 58.6% | 2.3% | 2.12% | 8.89% | 41.9% | 6.4% | 10.2% | 7.3% | 8.38% | -1.93% | -2.5% | 4.04% | 7.88% | 2.52% | 1.78% | 4.23% | 5.19% | 8.88% | 9.45% | -1.35%
3 | CN(C)CCOc1ccc(-c2nc(-c3ccncc3)c(-c3ccc4c(c3)CC/C4=N\O)[nH]2)cc1 | 47.2% | 4.37% | 3.23% | 8.74% | 37.3% | 4.67% | 6.56% | 4.63% | 4.58% | -1.19% | -0.6% | 4.61% | 9.24% | 2.66% | 2.42% | 3.85% | 4.82% | 7.4% | 7.07% | -7.61%
4 | CS(=O)(=O)CCNCc1ccc(-c2ccc3ncnc(Nc4ccc(OCc5ccccc5)c(C(F)(F)F)c4)c3c2)o1 | 4.73% | 3.83% | 3.81% | 5.41% | 5.83% | 2.67% | 3.71% | 4.04% | 4.03% | -1.35% | -2.67% | 4.26% | 8.46% | 1.24% | 1.28% | 4.99% | 4.14% | 1.91% | 3.73% | -5.25%
5 | Nc1nc(-c2cccc(Cl)c2)c(-c2ccc3ncccc3n2)s1 | 60.1% | 5.85% | 5.35% | 10.7% | 46.9% | 5.29% | 7.53% | 5.84% | 7.74% | -1.9% | -1.1% | 6.12% | 6.28% | 2.17% | 1.78% | 3.01% | 6.05% | 1.62% | -3.64% | 3.19%
6 | CCc1nn2ncccc2c1-c1ccnc(NC2CC2)n1 | 5.59% | 2.65% | 2.39% | 3.11% | 3.73% | 1.74% | 3.6% | 1.75% | 5.22% | -1.35% | 1.56% | 3.36% | 4.68% | 1.85% | 1.62% | 3.09% | 3.37% | -2.62% | 0.37% | -9.47%
7 | COc1cc2c(cc1Nc1nc(Nc3ccsc3C(N)=O)c3cc[nH]c3n1)N(C(=O)CN(C)C)CCC2(C)C | 14.8% | 6.86% | 12.3% | 11.4% | 15.3% | 15.6% | 47.7% | 12.3% | 22.1% | 3.1% | 0.56% | 8.7% | 7.09% | 2.44% | 3.48% | 5.68% | 5.85% | -2.38% | -3.07% | -6.17%
8 | O=C(O[C@H]1CN[C@H](C#Cc2cc3ncnc(Nc4ccc(Cc5ccccc5)cc4)c3s2)C1)N1CCOCC1 | -0.81% | 1.32% | 1.73% | 3.34% | 1.04% | 1.14% | 3.13% | 3.94% | 3.64% | -0.29% | -0.68% | 0.1% | 2.79% | 0.85% | 0.99% | 3.06% | 2.95% | 0.53% | 0.17% | -2.8%
9 | CC(C)(CO)CNC(=O)c1ccc2c(c1)/C(=N/Nc1ccc(S(N)(=O)=O)cc1)C(=O)N2 | 18.8% | 6.31% | 43.1% | 1.9% | 13.1% | 40.7% | 80.2% | 31.6% | 77.1% | 0.44% | 7.27% | 3.17% | 3.48% | -1.4% | -0.42% | -1.02% | 0.96% | -0.42% | 0.12% | 2.03%
10 | CCn1c(-c2nonc2N)nc2c(C#CC(C)(C)O)nc(OC[C@H](N)c3ccccc3)cc21 | 35.1% | 2.26% | 4.39% | 6.18% | 21.1% | 7.92% | 42.7% | 9.64% | 42.4% | -0.06% | 28.1% | 1.29% | 3.91% | 1.1% | 10.9% | 2.18% | 4.83% | 37.3% | 70.9% | 49.4%
11 | Nc1nc(-c2ccc(F)cc2)c(-c2ccc3ncccc3n2)s1 | 61.8% | 6.1% | 4.31% | 13.2% | 47.9% | 6.16% | 6.98% | 7.16% | 5.82% | 0.24% | 9.07% | 6.29% | 6.35% | 1.67% | 2.07% | 5.1% | 5.56% | 2.84% | 4.21% | 1.6%
12 | CCN1CCC(CC(=O)Nc2n[nH]c3nnc(-c4cccc(F)c4F)cc23)CC1 | 3.87% | 2.23% | 2.45% | 3.67% | 4.07% | 2.83% | 6.13% | 3.62% | 5.19% | 0.66% | 1.9% | 3.95% | 4.17% | 2.09% | 0.33% | 3.91% | 1.02% | 2% | 0.92% | 4.45%
13 | CCN(CC)S(=O)(=O)c1ccc(OC)c(Nc2ncc(-c3ccccc3)o2)c1 | 7.43% | -0.08% | 0.32% | 4.58% | 7.11% | 6.37% | 11% | 7% | 9.26% | 0.95% | 2.13% | -1.78% | 3.9% | -0.97% | 0.12% | 0.22% | 1.76% | 8.61% | -0.8% | 5.19%
14 | NS(=O)(=O)c1ccc(N/N=C2\C(=O)Nc3ccc4ncccc4c32)cc1 | 82.4% | 14.3% | 61.1% | 34.1% | 76.2% | 84.6% | 89.5% | 80.3% | 88.3% | 43.6% | 72.5% | 5.44% | 7.55% | 1.04% | 3.9% | 2.76% | 3.77% | -1.93% | 3.21% | -4.05%
